# Experimental data from PubChem BioAssay (NCATS).
# Results filed as inconclusive are left out. Calls of active or inactive are those of the source. Unless noted, calls follow the shape of the dose curve; as a rule, active = well fitted curve in the direction sought with a large enough effect; inconclusive = small, poorly fitted or top-dose-only effect, or another doubt; inactive = no such curve, though single readings can be large; an effect the other way counts as inactive or inconclusive.
# Tests used:
# [1] = qHTS profiling for inhibitors of Plasmodium falciparum (3D7) proliferation (AID 743322; call rule not given here;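 also: infected erythrocytes exposed to compound for 72 h before lysis; 100% = DMSO vehicle wells and 0% = 0.29 µM artemisinin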); details: P. falciparum 3D7 proliferation; at 28.7 µM (top of the series)
# In short: (§1)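 Parasite DNA was quantified by SYBR Green I fluorescence (ex 485, em 535 nm) after overnight lysis in saponin/Triton buffer at room temperature. Cultures at 0.3% parasitemia and 2.5% hematocrit were first exposed to compound for 72 h at 37 C; signals were normalised to artemisinin (0.29 uM) and vehicle wells.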
# [2] = qHTS profiling for inhibitors of Plasmodium falciparum (DD2) proliferation (AID 743323; call rule not given here); details: lower = more inhibition; at 28.7 µM (top of the series)
# In short: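 Parasite proliferation measured via DNA-dye fluorescence, as uninfected erythrocytes lack DNA. Cultures at 0.3% parasitemia and 2.5% hematocrit incubated 72 h with compound; signal scaled between vehicle and 0.29 uM artemisinin wells.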
# [3] = qHTS profiling for inhibitors of Plasmodium falciparum (HB3) proliferation (AID 743324); details: Plasmodium falciparum HB3 blood-stage proliferation; at 28.7 µM (top of the series);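 also: 100% = DMSO vehicle wells and 0% = artemisinin-treated control wells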
# In short: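 SYBR Green fluorescence (485 ex/535 em) of lysed cultures, incubated overnight at room temperature in the dark, quantifies parasite DNA. Infected erythrocytes at 0.3% parasitemia and 2.5% hematocrit were exposed 72 h; values normalized to DMSO and 0.29 uM artemisinin controls.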
# [4] = qHTS profiling of the MIPE4 collection as inhibitors of Plasmodium falciparum (3D7) proliferation (AID 743344; call rule not given here;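 also: scaled between DMSO vehicle wells and 0.29 µM artemisinin as full inhibition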); details: P. falciparum 3D7 in erythrocytes, SYBR Green DNA fluorescence, 72 h; at 28.5 µM (top of the series) unless noted
# In short: as §1
# [5] = qHTS profiling of the MIPE4 collection as inhibitors of Plasmodium falciparum (DD2) proliferation (AID 743345; call rule not given here); details: P. falciparum Dd2 in erythrocytes, SYBR Green DNA, 72 h; at 28.5 µM (top of the series) unless noted
# In short: as §1
# [6] = qHTS profiling of the MIPE4 collection as inhibitors of Plasmodium falciparum (DD2) proliferation (Rep 2) (AID 743346; call rule not given here); details: P. falciparum Dd2 in erythrocytes, SYBR Green DNA, 72 h; at 28.5 µM (top of the series) unless noted
# In short: as §1
# [7] = qHTS profiling of the MIPE4 collection as inhibitors of Plasmodium falciparum (HB3) proliferation (AID 743347; call rule not given here;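 also: plate controls were DMSO vehicle wells for no effect and artemisinin wells for full effect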); details: P. falciparum HB3 in erythrocytes, SYBR Green DNA, 72 h; at 28.5 µM (top of the series) unless noted
# In short: as §1
# [8] = High-throughput drug toxicity screening in the BPDCN cell line Gen2.2 (AID 1224824; call rule not given here;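 also: cells exposed to compounds for 48 h before reading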); details: Gen2.2 BPDCN cells; at 45.8 µM (top of the series) unless noted
# In short: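 CellTiter-Glo luminescence read after 48 h compound exposure at 37 C defines viability; percent activity set with DMSO as 100% and bortezomib (9.2 uM final) as 0%. 500 exponentially growing cells per well, RPMI plus 10% FBS.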
# [9] = High-throughput drug toxicity screening in the BPDCN cell line Cal-1 (AID 1224825; call rule not given here); details: Cal-1 BPDCN cell viability, qHTS; at 45.8 µM (top of the series) unless noted
# In short: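 CellTiter-Glo luminescence after 48 h compound exposure; percent activity scaled with DMSO as 100% and bortezomib (9.2 uM final) as 0%. Cal-1 cells seeded at 500/well in RPMI, 10% FBS, no phenol red.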
# [10] = qHTS assay for measurement of the activity of small molecule inhibitors on Zika virus induced Caspase-3 activity in human iPSC derived neural progenitor cells (hNPCs) (AID 1224857); also: % of control where 0% means no effect; nearly all actives have a fitted effect of over 65% in size
# In short: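 After overnight (16–20 h) culture at 350 cells/well, hNPCs get compound, then ZIKV 2 FFU/cell one hour later. Six hours on, Caspase-Glo 3/7 is added and luminescence measured.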
# [11] = qHTS assay for measurement of the activity of small molecule inhibitors on Zika virus induced Caspase-3 activity in human astrocytoma cells (AID 1224859);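 also: plate controls were ZIKV-infected untreated cells for no effect and uninfected cells for full effect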
# In short: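 Inhibition of Zika-induced caspase-3/7 activity: SNB-19 cells, 1 h compound pretreatment, ZIKV 2 FFU/cell for 6 h at 37 C, Caspase-Glo luminescence read-out.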
# [12] = qHTS Screen of the MIPE 4.0 Collection Against Ewings Sarcoma (RDES) (AID 1259252); also: nearly all actives have a fitted effect of over 35% in size; also: potency is read from the fitted curve at half-maximal effect
# In short: (§2)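 Log-phase cells in RPMI with 5% FBS attached for 4 h, then received compounds as a titration for 48 h at 37C, 5% CO2. Viability was read by CellTiter-Glo luminescence and normalized to DMSO and no-cell wells.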
# [13] = qHTS Screen of the MIPE 4.0 Collection Against Ewings Sarcoma (TC71) (AID 1259253); also: nearly all actives have a fitted effect of over 40% in size; also: potency is read from the fitted curve at half-maximal effect
# In short: as §2
# [14] = qHTS Screen of the MIPE 4.0 Collection Against Ewings Sarcoma (EW8) (AID 1259255); also: nearly all actives have a fitted effect of over 35% in size; also: potency is read from the fitted curve at half-maximal effect;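 as to viability: 100% = DMSO-treated cells and 0% = medium-only wells without cells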
# In short: as §2
# [15] = qHTS assay for cell viability of the p53RE-bla HCT-116 cell line (AID 743292); also: % is scaled to controls: 0 for no effect and ±100 for the full control effect; nearly all actives have a fitted effect of over 55% in size
# In short: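 HCT-116 p53RE-bla cells seeded 4,000/well; 5 h at 37 C; compound (DMSO) added; 16 h at 37 C; CellTiter-Glo added, 30 min RT; luminescence read.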
# [16] = qHTS assay for cell viability of HEK293 cells (AID 743288); details: ATP luminescence (CellTiter-Glo), 18 h, stronger effect = lower value; also: % is scaled to controls: 0 for no effect and ±100 for the full control effect; nearly all actives have a fitted effect of over 50% in size
# In short: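 Readout is luciferase-coupled ATP content (CellTiter-Glo luminescence, 30 min room temperature) as a measure of metabolically competent cells. Parental HEK293 cells were plated 5 h or more before compound addition, then treated 18 h at 37 C.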
# [17] = qHTS Assay for Identifying Gametocytocidal Compounds (AID 743244);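 also: % is scaled to controls: 0 for no effect and ±100 for the full control effect; actives lower the fluorescent signal which means gametocytes are killed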; details: P. falciparum 3D7 stage III-V gametocytes, alamarBlue, 72 h; max response: stronger effect = lower value
# In short: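 Using 20,000 stage III–V 3D7 gametocytes per well, compounds were incubated 72 h under 37 °C/5% CO2. Viability was then assessed by 24 h alamarBlue reduction, measured fluorometrically at 525/598 nm.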
SMILES,remaining parasite growth % (stronger effect = lower value) [1],"activity, percent of control [2]","remaining proliferation (% of control), lower = more inhibition [3]","parasite growth, % of DMSO control [4]","parasite growth remaining, % of DMSO control (lower = more inhibition) [5]","parasite growth, % of control (lower = inhibition) [6]","growth, % of control [7]","cell viability, % of control (lower = more cytotoxic) [8]",viability (% of control) [9],Potency [10],Potency [11],Potency [12],Potency [13],Potency [14],outcome [15],max response [16],max response [17]
COc1cc(C)c(Sc2cnc(NC(=O)c3ccc(CNC(C)C(C)(C)C)cc3)s2)cc1C(=O)N1CCN(C(C)=O)CC1 (stereo not given),8.84%,8.81%,4.6%,7.09%,11%,17.2%,4.86%,4.37%,3.38%,inactive,inactive,16.6 µM (active),14.8 µM (active),1.48 µM (active),,,
CC(C)n1cnc2c(NCCc3ccc(O)cc3)nc(-c3csc4ccccc34)nc21,,,,5.76%,9.54%,,,11.4%,2.43%,inactive,inactive,2.35 µM (active),4.18 µM (active),13.2 µM (active),,,
CC(C=CC1=C(C)CCCC1(C)C)=CC=CC(C)=CC(=O)Nc1ccc(O)cc1,,,,4.7% [at 57.5 µM],6.69% [at 57.5 µM],18.5% [at 57.5 µM],7.5% [at 57.5 µM],5.64% [at 92.2 µM],4.87% [at 92.2 µM],inactive,inactive,2.41 µM (active),5.4 µM (active),4.29 µM (active),inactive,,
Nc1ncn([C@@H]2O[C@H](CO)[C@@H](O)[C@@H]2O)c(=O)n1,96.3%,90.8%,89.3%,100%,95.9%,92.3%,95%,15.6%,5.42%,inactive,inactive,6.62 µM (active),4.18 µM (active),7.43 µM (active),,,
CC(C)OC(=O)[C@H](C)N[P@](=O)(OC[C@H]1O[C@@H](n2ccc(=O)[nH]c2=O)[C@](C)(F)[C@H]1O)Oc1ccccc1,,,,,,,,128%,88.9%,inactive,inactive,inactive,inactive,inactive,,,
C[C@]12CC[C@@H]3c4ccc(O)cc4CC[C@H]3[C@H]1CC[C@H]2O,,,,65.8%,,74%,86.3%,50.6%,12.5%,inactive,inactive,8.33 µM (active),16.6 µM (active),18.7 µM (active),inactive,-7.02% (inactive),
Cc1ccccc1C(=O)Nc1ccc(C(=O)N2CCCC(O)c3cc(Cl)ccc32)c(C)c1 (stereo not given),,,,22.8%,75.6%,46%,24.6%,129%,104%,inactive,inactive,inactive,inactive,inactive,,,1.39% (inactive)
OCC(O)C(O)C(O)CO (stereo not given),,,,88.8%,105%,114%,95.9%,59.2%,66.8%,inactive,inactive,inactive,inactive,inactive,,,
C[C@H](CCC(=O)O)[C@H]1CC[C@H]2[C@@H]3[C@H](O)C[C@@H]4C[C@H](O)CC[C@]4(C)[C@@H]3CC[C@]12C,,,,,,,,114%,97.2%,inactive,inactive,inactive,inactive,inactive,,,
CCCCOc1ccc(C(=O)Nc2ccc(F)cc2F)cc1,,,,108%,95.7%,174%,,152%,105%,inactive,inactive,inactive,inactive,inactive,,,
CON=C(C(=O)N[C@@H]1C(=O)N2C(C(=O)O)=C(Cn3ccc(=N)n3CCO)CS[C@H]12)c1csc(N)n1,,,,,,,,137%,95.7%,inactive,inactive,inactive,inactive,inactive,,,
C[N+]1(C)[C@@H]2C[C@@H](OC(=O)C(O)(c3cccs3)c3cccs3)C[C@H]1[C@@H]1O[C@@H]12,,,,,,,,87.6%,97.5%,inactive,inactive,inactive,inactive,inactive,,,
O=c1ccn([C@@H]2O[C@H](CO)[C@H](O)[C@@H]2F)c(=O)[nH]1,,,,187%,100%,107%,,191%,119%,inactive,inactive,3.72 µM (active),3.32 µM (active),26.4 µM (active),,,
CC(=O)ON=C1C(c2c(O)[nH]c3cc(Br)ccc23)=Nc2ccccc21,,,,2.37%,6.76%,6.05%,,129%,17.5%,inactive,inactive,2.96 µM (active),9.35 µM (active),7.43 µM (active),,,
COc1cc(OC)c(NC(=O)Nc2cc(C)on2)cc1Cl,,,,69.1%,100%,54.6%,,187%,80.9%,inactive,inactive,inactive,inactive,inactive,,,
O=C(C[C@@H]1CC=CCCC(=O)O[C@H](c2ccccc2)CNC1=O)NCc1ccc(Cl)cc1,94.2%,102%,71.1%,62.4%,96.1%,65.3%,54.9%,17%,94.4%,inactive,inactive,inactive,inactive,inactive,,,
Cc1ccc([N+](=O)[O-])cc1S(=O)(=O)N(C)N=Cc1cnc2ccc(Br)cn12,,,,5.89%,11.3%,20.1%,,28.8%,3.92%,inactive,inactive,0.0296 µM (active),0.0209 µM (active),0.0372 µM (active),,,
O=C1c2cccc(O)c2C(=O)c2c(O)cc(CO)cc21,,,,,,,,161%,116%,inactive,inactive,inactive,inactive,inactive,inactive,-3.37% (inactive),
